# Measured values published in ChEMBL document CHEMBL4513141, “CO-ADD screening of NIH (USA) - Clinical Collection” (2021).
# Values joined by “and” are separate entries in the source; they are usually repeats but may differ in a detail not shown here. Equal values may be shown once. Measured potencies and affinities stand elsewhere.
# Tested on: Candida albicans
# Settings: 20 µM
row,Structure (SMILES),Inhibition
1,CCc1nn(CCCN2CCN(c3cccc(Cl)c3)CC2)c(=O)n1CCOc1ccccc1.Cl [NEFAZODONE HYDROCHLORIDE],2.01%
2,O=C1C(CC[S+]([O-])c2ccccc2)C(=O)N(c2ccccc2)N1c1ccccc1 (stereo not drawn) [SULFINPYRAZONE],4.96%
3,CC(C)(C)NC[C@H](O)COc1nsnc1N1CCOCC1.O=C(O)/C=C\C(=O)O [TIMOLOL MALEATE],-1.73%
4,CC(C)NCC(O)c1ccc(NS(C)(=O)=O)cc1.Cl (stereo not drawn) [SOTALOL HYDROCHLORIDE],5.09%
5,CCOC(=O)C1=C(C)NC(C)=C(C(=O)OC)C1c1cccc(Cl)c1Cl (stereo not drawn) [FELODIPINE],1.71%
6,CC(C)c1ccc2c(c1)c(SC(C)(C)C)c(CC(C)(C)C(=O)O)n2Cc1ccc(Cl)cc1,1.56%
7,C[C@@H]1C[C@H]2[C@@H]3CCC4=CC(=O)C=C[C@]4(C)[C@@]3(F)[C@@H](O)C[C@]2(C)[C@@]1(O)C(=O)CO [DEXAMETHASONE],1.68% and 4.41%
8,COc1ccc(C(=O)NCc2ccc(OCCN(C)C)cc2)cc1OC.Cl,4.71%
9,CC(=O)/N=c1/sc(S(N)(=O)=O)nn1C [METHAZOLAMIDE],3.37%
10,N[C@@H](Cc1cc(I)c(Oc2cc(I)c(O)c(I)c2)c(I)c1)C(=O)O [LEVOTHYROXINE],21.1%
11,CCN1CCC[C@H]1CNC(=O)c1c(O)c(Cl)cc(Cl)c1OC [RACLOPRIDE],2.44%
12,Cc1cccc(CN2CCN(C(c3ccccc3)c3ccc(Cl)cc3)CC2)c1.Cl.Cl (stereo not drawn),1.13%
13,Nc1nnc(-c2cccc(Cl)c2Cl)c(N)n1 [LAMOTRIGINE],3.32%
14,Clc1ccc2c(c1)C(N1CCNCC1)=Nc1ccccc1O2 [AMOXAPINE],4.28%
15,CC(C)[C@H](N)C(=O)OCCOCn1cnc2c(=O)nc(N)[nH]c21.Cl [VALACYCLOVIR HYDROCHLORIDE],3.14%
16,COc1ccc([C@@H]2Sc3ccccc3N(CCN(C)C)C(=O)[C@@H]2OC(C)=O)cc1.Cl [DILTIAZEM HYDROCHLORIDE],4.02%
17,Cl.c1ccc(CC2=NCCN2)cc1 [TOLAZOLINE HYDROCHLORIDE],2.51%
18,Cc1cnc(NC(=O)C2=C(O)c3ccccc3S(=O)(=O)N2C)s1 [MELOXICAM],9.71%
19,CN1CCN(CCCN2c3ccccc3Sc3ccc(C(F)(F)F)cc32)CC1.Cl.Cl [TRIFLUOPERAZINE HYDROCHLORIDE],2.94%

row,Structure (SMILES),Inhibition
1,CC(C)[N+]1(C)C2CCC1CC(OC(=O)C(CO)c1ccccc1)C2.[Br-] (stereo not drawn),0.17%
2,CCC[C@@H]1C[C@@H](C(=O)N[C@@H]([C@H]2O[C@H](SC)[C@H](O)[C@@H](O)[C@H]2O)[C@@H](C)O)N(C)C1.Cl.O [LINCOMYCIN HYDROCHLORIDE],4.06%
3,CC(C)c1ccc2oc3nc(N)c(C(=O)O)cc3c(=O)c2c1 [AMLEXANOX],8.26%
4,COc1cc(C(=O)NS(=O)(=O)c2ccccc2C)ccc1Cc1cn(C)c2ccc(NC(=O)OC3CCCC3)cc12 [ZAFIRLUKAST],0.8%
5,"CCN(CC)C(=O)[C@]1(c2ccccc2)C[C@@H]1CN.Cl [1R,2S-MILNACIPRAN HYDROCHLORIDE]",0.44%
6,CCN(CC)CC1CCCCN1CC(=O)N1c2ccccc2C(=O)Nc2cccnc21 (stereo not drawn) [OTENZEPAD],3.03%
7,CNCC(O)c1ccc(O)c(O)c1 (stereo not drawn) [RACEPINEPHRINE],4.12%
8,Cl.NC1CCN(c2cccc(Cl)n2)CC1,2.49%
9,CCOC(=O)OC(C)OC1=C(C(=O)Nc2ccccn2)N(C)S(=O)(=O)c2ccccc21 (stereo not drawn) [AMPIROXICAM],0.25%
10,C#C[C@]1(O)CC[C@H]2[C@@H]3CCC4=CC(=O)CC[C@@H]4[C@H]3CC[C@@]21CC [LEVONORGESTREL],3.12%
11,C/C=C1/[C@H]2C=C(C)C[C@]1(N)c1ccc(O)nc1C2,2.85%
12,C#C[C@]1(O)CC[C@H]2[C@@H]3CCC4=Cc5oncc5C[C@]4(C)[C@H]3CC[C@@]21C [DANAZOL],6.36%
13,C=C1/C(=C\C=C2/CCC[C@]3(C)[C@@H]([C@H](C)/C=C/[C@@H](O)C4CC4)CC[C@@H]23)C[C@@H](O)C[C@@H]1O [CALCIPOTRIENE],0.06%
14,CCC(=C(c1ccccc1)c1ccc(OCCN(C)C)cc1)c1ccccc1,5.96%
15,O=c1cnn([C@@H]2O[C@H](CO)[C@@H](O)[C@H]2O)c(=O)[nH]1 [6-AZAURIDINE],7.12%
16,NC(N)=Nc1nc(CSCC/C(N)=N/S(N)(=O)=O)cs1 [FAMOTIDINE],3.01%
17,CN(C)CCCN1c2ccccc2CCc2ccc(Cl)cc21.Cl [CLOMIPRAMINE HYDROCHLORIDE],2.36%
18,CC(N)C12CC3CC(CC(C3)C1)C2.Cl (stereo not drawn) [RIMANTADINE HYDROCHLORIDE],2.89%
19,CN(C)C(=O)Oc1ccc[n+](C)c1.[Br-] [PYRIDOSTIGMINE BROMIDE],1.97%
